# In paper PMC7862700, “An all-to-all approach to the identification of sequence-specific readers for epigenetic DNA modifications on cytosine”:
# Tests used:
# Experiment in all cases: DAPPL (digital affinity profiling via proximity ligation, sequencing); 10 mM Tris-HCl pH 7.5, 50 mM NaCl, 1 mM DTT, 4% glycerol, room temperature, 30 min; GST-TFs on glutathione beads, 16-mer random dsDNA library, 0.1% formaldehyde crosslink after washing; high values mean tight binding
# FLI1 = target: T1, FLI1 (Homo sapiens, UniProt Q01543 1-452); conditions: protein: recombinant; tags: N-terminal GST; dsDNA, one strand shown
# T1 sequence: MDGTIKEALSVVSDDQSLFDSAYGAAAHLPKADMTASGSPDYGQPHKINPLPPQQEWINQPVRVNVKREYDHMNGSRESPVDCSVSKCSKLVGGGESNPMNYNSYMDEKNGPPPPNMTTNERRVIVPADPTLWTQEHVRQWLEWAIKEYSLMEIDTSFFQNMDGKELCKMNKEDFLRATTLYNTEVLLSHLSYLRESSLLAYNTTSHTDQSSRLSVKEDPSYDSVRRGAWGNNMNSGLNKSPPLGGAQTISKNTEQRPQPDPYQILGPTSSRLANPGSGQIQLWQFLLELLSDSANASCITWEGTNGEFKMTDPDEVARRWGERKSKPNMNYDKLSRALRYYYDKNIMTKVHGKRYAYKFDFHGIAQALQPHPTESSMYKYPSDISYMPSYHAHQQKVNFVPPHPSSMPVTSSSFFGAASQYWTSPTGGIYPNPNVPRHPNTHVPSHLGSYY
# Outline: (§1)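 After expression in yeast as GST fusions, human transcription factors were bound to glutathione beads, DNA-barcoded and mixed with a tag-only sample. The pools were incubated with 200 nmole of a 16-mer random double-stranded DNA library in Tris/NaCl/DTT/glycerol buffer (30 min, room temperature), washed and crosslinked with 0.1% formaldehyde. Proximity ligation with BsaI/T4 ligase ran for 1 h at 37 °C, before PCR amplification and sequencing on an Illumina NextSeq500. Binding signal is a hexamer's read frequency for a factor divided by its frequency for the tag-only sample.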
# ELK1 = target: T2, ELK1 (Homo sapiens, UniProt P19419 1-428); conditions: protein: recombinant; tags: N-terminal GST; dsDNA, one strand shown
# T2 sequence: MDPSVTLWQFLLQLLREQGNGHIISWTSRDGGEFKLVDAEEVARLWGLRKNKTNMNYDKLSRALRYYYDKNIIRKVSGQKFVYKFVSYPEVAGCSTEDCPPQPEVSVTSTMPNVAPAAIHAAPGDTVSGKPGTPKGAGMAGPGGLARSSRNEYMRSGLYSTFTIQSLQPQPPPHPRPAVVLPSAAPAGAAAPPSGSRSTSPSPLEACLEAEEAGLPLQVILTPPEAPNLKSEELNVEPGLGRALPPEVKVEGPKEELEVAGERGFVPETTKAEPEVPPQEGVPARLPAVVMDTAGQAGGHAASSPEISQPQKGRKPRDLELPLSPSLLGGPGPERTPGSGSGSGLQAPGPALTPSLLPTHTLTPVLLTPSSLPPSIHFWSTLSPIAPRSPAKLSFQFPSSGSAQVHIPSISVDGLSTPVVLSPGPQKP
# Outline: as §1
# GABPA = target: T3, GABPA (Homo sapiens, UniProt Q06546 1-454); conditions: protein: recombinant; tags: N-terminal GST; dsDNA, one strand shown
# T3 sequence: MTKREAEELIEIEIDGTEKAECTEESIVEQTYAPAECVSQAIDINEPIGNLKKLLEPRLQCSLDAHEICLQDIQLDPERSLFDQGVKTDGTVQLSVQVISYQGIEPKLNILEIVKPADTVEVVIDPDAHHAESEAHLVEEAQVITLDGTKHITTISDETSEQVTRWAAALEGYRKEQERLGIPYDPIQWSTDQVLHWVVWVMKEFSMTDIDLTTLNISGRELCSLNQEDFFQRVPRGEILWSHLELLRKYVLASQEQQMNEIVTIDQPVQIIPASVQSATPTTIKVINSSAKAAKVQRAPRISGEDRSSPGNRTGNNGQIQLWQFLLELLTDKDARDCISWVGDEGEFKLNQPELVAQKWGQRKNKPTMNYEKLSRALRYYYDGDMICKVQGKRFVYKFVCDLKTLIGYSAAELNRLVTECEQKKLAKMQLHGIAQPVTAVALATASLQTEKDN
# Outline: as §1
# ERG = target: T4, ERG (Homo sapiens, UniProt P11308 1-479); conditions: protein: recombinant; tags: N-terminal GST; dsDNA, one strand shown
# T4 sequence: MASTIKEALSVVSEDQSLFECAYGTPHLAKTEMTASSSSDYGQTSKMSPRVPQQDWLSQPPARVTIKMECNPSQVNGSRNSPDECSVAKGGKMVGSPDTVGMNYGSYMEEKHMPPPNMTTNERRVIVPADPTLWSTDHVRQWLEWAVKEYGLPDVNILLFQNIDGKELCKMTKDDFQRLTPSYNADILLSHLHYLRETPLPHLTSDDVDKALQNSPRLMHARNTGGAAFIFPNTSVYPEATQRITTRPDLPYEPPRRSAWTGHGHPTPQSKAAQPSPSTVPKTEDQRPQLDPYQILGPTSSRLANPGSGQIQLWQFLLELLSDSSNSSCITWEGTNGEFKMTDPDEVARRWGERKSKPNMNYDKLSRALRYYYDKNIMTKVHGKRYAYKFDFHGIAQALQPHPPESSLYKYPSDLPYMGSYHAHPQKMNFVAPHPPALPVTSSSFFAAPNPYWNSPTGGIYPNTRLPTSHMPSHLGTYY
# Outline: as §1
# ELF1 = ELF1 (Homo sapiens, UniProt P32519 1-619); conditions: protein: recombinant; tags: N-terminal GST; dsDNA, one strand shown
# Outline: as §1
# EHF = target: T5, EHF (Homo sapiens, UniProt Q9NZC4 1-300); conditions: protein: recombinant; tags: N-terminal GST; dsDNA, one strand shown
# T5 sequence: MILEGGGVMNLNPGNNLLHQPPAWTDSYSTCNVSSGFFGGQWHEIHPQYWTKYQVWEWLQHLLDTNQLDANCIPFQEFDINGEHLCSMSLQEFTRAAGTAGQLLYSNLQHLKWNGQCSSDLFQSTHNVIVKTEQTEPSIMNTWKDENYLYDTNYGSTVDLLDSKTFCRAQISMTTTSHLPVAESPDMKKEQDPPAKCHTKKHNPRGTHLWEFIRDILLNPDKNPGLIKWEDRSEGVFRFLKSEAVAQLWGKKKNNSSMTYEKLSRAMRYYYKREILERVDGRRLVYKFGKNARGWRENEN
# Outline: as §1
# SPI1 = SPI1 (Homo sapiens, UniProt P17947 1-270); conditions: protein: recombinant; tags: N-terminal GST; dsDNA, one strand shown
# Outline: as §1
# SPIB = SPIB (Homo sapiens, UniProt Q01892 1-262); conditions: protein: recombinant; tags: N-terminal GST; dsDNA, one strand shown
# Outline: as §1
# ELK3 = target: T6, ELK3 (Homo sapiens, UniProt P41970 1-407); conditions: protein: recombinant; tags: N-terminal GST; dsDNA, one strand shown
# T6 sequence: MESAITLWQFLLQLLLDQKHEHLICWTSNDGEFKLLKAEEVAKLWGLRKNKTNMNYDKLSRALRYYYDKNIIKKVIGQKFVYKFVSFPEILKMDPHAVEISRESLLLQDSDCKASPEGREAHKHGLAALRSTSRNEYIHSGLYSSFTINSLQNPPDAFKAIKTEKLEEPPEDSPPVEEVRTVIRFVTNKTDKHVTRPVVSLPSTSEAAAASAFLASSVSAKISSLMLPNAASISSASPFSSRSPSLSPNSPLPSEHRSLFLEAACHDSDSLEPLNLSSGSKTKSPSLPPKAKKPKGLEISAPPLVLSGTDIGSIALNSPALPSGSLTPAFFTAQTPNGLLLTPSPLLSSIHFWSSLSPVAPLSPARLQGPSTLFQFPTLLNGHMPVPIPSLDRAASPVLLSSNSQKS
# Outline: as §1
# FEV = target: T7, FEV (Homo sapiens, UniProt Q99581 1-238); conditions: protein: recombinant; tags: N-terminal GST; dsDNA, one strand shown
# T7 sequence: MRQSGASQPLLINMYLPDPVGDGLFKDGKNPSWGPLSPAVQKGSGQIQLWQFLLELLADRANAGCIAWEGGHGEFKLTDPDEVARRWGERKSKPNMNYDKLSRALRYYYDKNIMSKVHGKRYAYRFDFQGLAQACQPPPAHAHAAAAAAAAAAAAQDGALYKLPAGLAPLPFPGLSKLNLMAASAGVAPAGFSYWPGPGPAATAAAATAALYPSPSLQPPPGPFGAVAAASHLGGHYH
# Outline: as §1
# ETV5 = ETV5 (Homo sapiens, UniProt P41161 1-510); conditions: protein: recombinant; tags: N-terminal GST; dsDNA, one strand shown
# Outline: as §1
# HSF1 = HSF1 (Homo sapiens, UniProt Q00613 1-529); conditions: protein: recombinant; tags: N-terminal GST; chain copies: 3; dsDNA, one strand shown
# Outline: as §1
# SPIC = target: T8, SPIC (Homo sapiens, UniProt Q8N5J4 1-248); conditions: protein: recombinant; tags: N-terminal GST; dsDNA, one strand shown
# T8 sequence: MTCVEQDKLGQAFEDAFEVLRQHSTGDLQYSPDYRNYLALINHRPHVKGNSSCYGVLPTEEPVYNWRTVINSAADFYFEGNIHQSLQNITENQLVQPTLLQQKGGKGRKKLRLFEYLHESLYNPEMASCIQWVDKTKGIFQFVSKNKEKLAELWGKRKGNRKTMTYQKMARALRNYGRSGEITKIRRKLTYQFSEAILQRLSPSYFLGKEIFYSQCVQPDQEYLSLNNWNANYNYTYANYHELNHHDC
# Outline: as §1
# ELF4 = ELF4 (Homo sapiens, UniProt Q99607 1-663); conditions: protein: recombinant; tags: N-terminal GST; dsDNA, one strand shown
# Outline: as §1
# ELK4 = target: T9, ELK4 (Homo sapiens, UniProt P28324-2 1-405); conditions: protein: recombinant; tags: N-terminal GST; dsDNA, one strand shown
# T9 sequence: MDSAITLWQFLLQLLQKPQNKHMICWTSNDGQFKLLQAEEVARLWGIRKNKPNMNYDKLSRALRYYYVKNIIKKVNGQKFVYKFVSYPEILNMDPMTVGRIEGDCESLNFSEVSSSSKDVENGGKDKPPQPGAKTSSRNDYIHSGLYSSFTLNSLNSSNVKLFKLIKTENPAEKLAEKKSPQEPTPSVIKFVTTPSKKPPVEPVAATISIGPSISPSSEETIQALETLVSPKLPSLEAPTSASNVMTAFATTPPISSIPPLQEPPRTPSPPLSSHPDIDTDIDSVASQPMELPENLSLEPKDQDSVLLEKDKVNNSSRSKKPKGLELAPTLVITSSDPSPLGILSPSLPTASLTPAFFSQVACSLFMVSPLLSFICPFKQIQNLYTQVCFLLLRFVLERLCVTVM
# Outline: as §1
# ETV2 = target: T10, ETV2 (Homo sapiens, UniProt O00321 1-342); conditions: protein: recombinant; tags: N-terminal GST; dsDNA, one strand shown
# T10 sequence: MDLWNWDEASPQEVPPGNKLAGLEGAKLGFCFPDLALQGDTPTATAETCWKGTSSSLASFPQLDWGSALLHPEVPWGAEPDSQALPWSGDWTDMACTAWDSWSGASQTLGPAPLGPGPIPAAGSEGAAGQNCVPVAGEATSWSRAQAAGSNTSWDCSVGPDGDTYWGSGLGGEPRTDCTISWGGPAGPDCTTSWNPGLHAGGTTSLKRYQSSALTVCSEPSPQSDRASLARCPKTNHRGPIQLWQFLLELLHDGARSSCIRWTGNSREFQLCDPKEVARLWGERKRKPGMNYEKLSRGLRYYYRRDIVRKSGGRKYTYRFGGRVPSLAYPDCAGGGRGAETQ
# Outline: as §1
# ELF3 = target: T11, ELF3 (Homo sapiens, UniProt P78545 1-371); conditions: protein: recombinant; tags: N-terminal GST; dsDNA, one strand shown
# T11 sequence: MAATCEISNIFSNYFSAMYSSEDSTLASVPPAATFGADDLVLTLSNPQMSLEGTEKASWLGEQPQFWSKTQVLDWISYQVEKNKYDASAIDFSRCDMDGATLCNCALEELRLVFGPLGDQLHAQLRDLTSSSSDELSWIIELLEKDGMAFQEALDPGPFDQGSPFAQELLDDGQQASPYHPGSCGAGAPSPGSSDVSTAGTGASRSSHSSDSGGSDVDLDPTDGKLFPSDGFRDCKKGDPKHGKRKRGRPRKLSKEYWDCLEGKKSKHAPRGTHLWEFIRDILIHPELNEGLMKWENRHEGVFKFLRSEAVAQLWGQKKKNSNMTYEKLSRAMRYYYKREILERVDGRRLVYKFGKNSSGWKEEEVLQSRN
# Outline: as §1
# CRX = CRX (Homo sapiens, UniProt O43186 1-299); conditions: protein: recombinant; tags: N-terminal GST; dsDNA, one strand shown
# Outline: as §1
# ETV1 = ETV1 (Homo sapiens, UniProt P50549 1-477); conditions: protein: recombinant; tags: N-terminal GST; dsDNA, one strand shown
# Outline: as §1
# HSF1, sequence (Q00613 whole entry): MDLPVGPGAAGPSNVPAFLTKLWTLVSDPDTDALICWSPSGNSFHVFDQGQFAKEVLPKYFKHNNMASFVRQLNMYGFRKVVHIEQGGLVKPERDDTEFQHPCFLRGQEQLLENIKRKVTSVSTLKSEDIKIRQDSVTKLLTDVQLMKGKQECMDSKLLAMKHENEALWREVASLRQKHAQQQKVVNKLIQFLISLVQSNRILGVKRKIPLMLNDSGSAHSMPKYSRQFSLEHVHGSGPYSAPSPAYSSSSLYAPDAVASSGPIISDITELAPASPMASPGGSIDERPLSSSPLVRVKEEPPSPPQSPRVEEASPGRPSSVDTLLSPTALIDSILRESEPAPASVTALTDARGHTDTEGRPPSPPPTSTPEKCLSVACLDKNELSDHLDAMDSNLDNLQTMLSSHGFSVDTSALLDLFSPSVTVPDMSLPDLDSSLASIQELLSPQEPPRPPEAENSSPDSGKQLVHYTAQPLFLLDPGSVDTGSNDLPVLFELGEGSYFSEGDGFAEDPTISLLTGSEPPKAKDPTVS
# ELF1, sequence (P32519 whole entry): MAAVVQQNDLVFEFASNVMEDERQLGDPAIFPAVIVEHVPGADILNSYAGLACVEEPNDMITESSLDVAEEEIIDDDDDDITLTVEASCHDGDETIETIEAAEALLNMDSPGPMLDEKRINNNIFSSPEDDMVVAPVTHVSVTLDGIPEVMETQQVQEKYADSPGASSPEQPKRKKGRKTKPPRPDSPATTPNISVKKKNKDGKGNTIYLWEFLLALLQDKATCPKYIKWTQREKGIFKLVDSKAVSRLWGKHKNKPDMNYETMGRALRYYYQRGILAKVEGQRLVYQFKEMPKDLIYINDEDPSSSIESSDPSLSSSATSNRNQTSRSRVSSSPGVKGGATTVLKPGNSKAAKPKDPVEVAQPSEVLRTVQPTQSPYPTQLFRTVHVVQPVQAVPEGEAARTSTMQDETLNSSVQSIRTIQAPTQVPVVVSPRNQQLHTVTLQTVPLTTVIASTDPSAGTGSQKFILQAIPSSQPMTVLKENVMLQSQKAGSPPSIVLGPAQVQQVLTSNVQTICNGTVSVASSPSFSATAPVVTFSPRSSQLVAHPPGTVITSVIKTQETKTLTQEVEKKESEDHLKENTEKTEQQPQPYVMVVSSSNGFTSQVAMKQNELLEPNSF
# ELF4, sequence (Q99607 whole entry): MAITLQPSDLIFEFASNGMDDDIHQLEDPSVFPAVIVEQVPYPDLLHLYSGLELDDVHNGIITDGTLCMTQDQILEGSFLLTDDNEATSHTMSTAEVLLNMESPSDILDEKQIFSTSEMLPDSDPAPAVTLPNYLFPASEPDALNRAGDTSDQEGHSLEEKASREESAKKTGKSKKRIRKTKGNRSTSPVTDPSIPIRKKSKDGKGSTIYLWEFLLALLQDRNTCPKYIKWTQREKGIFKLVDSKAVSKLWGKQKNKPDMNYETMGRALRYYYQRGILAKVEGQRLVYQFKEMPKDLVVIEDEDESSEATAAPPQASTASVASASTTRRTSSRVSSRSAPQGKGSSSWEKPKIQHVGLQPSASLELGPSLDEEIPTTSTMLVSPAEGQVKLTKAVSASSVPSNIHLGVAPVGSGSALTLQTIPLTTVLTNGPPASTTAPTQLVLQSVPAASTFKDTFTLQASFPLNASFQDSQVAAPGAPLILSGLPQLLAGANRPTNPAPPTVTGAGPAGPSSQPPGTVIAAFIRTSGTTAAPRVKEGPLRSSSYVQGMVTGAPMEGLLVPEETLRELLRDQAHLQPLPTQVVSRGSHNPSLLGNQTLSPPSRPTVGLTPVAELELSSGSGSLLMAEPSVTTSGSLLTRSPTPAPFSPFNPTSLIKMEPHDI
# SPIB, sequence (Q01892 whole entry): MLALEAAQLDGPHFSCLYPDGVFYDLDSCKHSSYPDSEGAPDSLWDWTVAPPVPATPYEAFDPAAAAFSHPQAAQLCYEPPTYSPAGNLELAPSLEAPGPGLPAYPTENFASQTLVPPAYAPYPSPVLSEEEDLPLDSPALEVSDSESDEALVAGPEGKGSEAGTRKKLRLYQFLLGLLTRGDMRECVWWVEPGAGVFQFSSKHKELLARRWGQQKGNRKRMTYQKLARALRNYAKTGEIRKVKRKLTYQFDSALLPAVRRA
# ETV1, sequence (P50549 whole entry): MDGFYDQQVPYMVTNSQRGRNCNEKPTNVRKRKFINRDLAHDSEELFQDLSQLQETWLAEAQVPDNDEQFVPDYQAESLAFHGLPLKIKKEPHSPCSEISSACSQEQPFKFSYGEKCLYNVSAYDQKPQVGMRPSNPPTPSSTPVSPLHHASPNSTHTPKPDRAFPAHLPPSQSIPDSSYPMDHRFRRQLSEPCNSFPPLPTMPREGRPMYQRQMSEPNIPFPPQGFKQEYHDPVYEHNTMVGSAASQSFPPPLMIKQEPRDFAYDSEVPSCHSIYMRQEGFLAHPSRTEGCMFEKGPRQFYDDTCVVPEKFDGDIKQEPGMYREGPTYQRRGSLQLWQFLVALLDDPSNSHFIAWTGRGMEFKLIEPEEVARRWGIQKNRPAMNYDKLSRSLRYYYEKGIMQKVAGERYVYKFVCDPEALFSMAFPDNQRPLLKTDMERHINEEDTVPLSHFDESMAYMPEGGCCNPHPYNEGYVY
# ETV5, sequence (P41161 whole entry): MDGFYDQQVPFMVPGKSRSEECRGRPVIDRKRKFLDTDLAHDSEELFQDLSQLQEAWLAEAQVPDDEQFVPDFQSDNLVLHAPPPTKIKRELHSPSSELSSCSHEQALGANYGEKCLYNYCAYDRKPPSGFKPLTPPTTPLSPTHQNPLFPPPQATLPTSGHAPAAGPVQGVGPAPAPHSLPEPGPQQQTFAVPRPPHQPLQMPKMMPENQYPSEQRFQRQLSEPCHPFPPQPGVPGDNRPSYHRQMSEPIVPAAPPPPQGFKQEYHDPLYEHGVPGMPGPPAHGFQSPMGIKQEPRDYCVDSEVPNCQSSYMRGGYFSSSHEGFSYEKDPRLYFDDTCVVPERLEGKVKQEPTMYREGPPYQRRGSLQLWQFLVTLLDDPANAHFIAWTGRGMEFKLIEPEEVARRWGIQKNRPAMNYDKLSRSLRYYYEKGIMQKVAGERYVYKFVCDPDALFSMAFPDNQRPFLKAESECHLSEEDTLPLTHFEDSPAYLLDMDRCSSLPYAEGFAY
# CRX, sequence (O43186 whole entry): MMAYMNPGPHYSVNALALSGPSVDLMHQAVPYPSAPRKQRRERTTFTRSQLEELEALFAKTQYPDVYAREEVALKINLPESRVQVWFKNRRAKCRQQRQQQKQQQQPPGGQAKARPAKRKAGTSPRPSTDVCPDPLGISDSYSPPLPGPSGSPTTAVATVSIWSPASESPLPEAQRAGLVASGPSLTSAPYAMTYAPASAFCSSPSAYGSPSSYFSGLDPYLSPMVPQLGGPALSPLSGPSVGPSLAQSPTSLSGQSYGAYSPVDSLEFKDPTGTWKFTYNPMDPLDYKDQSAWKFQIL
sequence,measurement,setting,value
CTCGTC,binding signal,FLI1,"1.49 fold enrichment (6-mer frequency, TF over GST control)"
same,binding signal,ELK1,"1.27 fold enrichment (6-mer frequency, TF over GST control)"
same,binding signal,GABPA,"1.51 fold enrichment (6-mer frequency, TF over GST control)"
same,binding signal,ERG,"1.37 fold enrichment (6-mer frequency, TF over GST control)"
same,binding signal,ELF1,"1.36 fold enrichment (6-mer frequency, TF over GST control)"
same,binding signal,EHF,"1.36 fold enrichment (6-mer frequency, TF over GST control)"
same,binding signal,SPI1,"1.34 fold enrichment (6-mer frequency, TF over GST control)"
same,binding signal,SPIB,"1.39 fold enrichment (6-mer frequency, TF over GST control)"
same,binding signal,ELK3,"1.46 fold enrichment (6-mer frequency, TF over GST control)"
same,binding signal,FEV,"1.31 fold enrichment (6-mer frequency, TF over GST control)"
same,binding signal,ETV5,"1.31 fold enrichment (6-mer frequency, TF over GST control)"
same,binding signal,HSF1,"1.22 fold enrichment (6-mer frequency, TF over GST control)"
same,binding signal,SPIC,"1.37 fold enrichment (6-mer frequency, TF over GST control)"
same,binding signal,ELF4,"1.42 fold enrichment (6-mer frequency, TF over GST control)"
same,binding signal,ELK4,"1.57 fold enrichment (6-mer frequency, TF over GST control)"
same,binding signal,ETV2,"1.25 fold enrichment (6-mer frequency, TF over GST control)"
same,binding signal,ELF3,"1.47 fold enrichment (6-mer frequency, TF over GST control)"
same,binding signal,CRX,"1.02 fold enrichment (6-mer frequency, TF over GST control)"
same,binding signal,ETV1,"1.45 fold enrichment (6-mer frequency, TF over GST control)"
